# Reference: PubChem BioAssay (NCI)
# Values joined by “and” are separate entries in the source; they are usually repeats but may differ in a detail not shown here. Equal values may be shown once. This is part of a sample that, as a whole, favours compounds with a hit. Of some 83,000 tested, about 20% had one in any assay.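 Method: cells in 96-well plates; compound added at one concentration; 48 h incubation; percent growth measured; values under 10 scored active.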 Active and inactive are the calls of the source.
# Tested on: MDA-MB-468 breast
# Assay: NCI-60 one-dose screen, 48 h (100 = growth as untreated, 0 = no growth, -100 = all killed)
# Conditions: 10 µM unless noted
row,Compound,growth
1,FC(F)(F)c1cc(CNc2nc(Cl)ncc2Br)cc(C(F)(F)F)c1,64.7% (inactive)
2,S=c1c2ncccc2c(-c2ccccn2)nn1Cc1ccccn1,111% (inactive)
3,COc1cc2c(c(OC)c1OC)C(=O)N[C@@H]1[C@@H](O)[C@@H](O)[C@H](O)C[C@@H]21,102% (inactive)
4,Cc1cc(C(=O)CCCC(=O)c2cc(C)c(O)c(C)c2)cc(C)c1O,-3.17% (active)
5,O=C1/C(=C/c2ccc(Cl)cc2)CCC/C1=C\c1ccc(Cl)cc1,67.9% (inactive)
6,COc1cccc(-c2nn(C(C)(C)C)cc2-c2ccnc(NCCCNS(=O)(=O)c3cccc4ccccc34)c2)c1,110% (inactive)
7,COc1ccc(-c2cc3c(C)nc(N)nc3n(C3CCC(OCCO)CC3)c2=O)cn1 (stereo not given),-50% (active)
8,CC(C)(C)c1ccc(N2CSC(=S)N(c3ccc(C(C)(C)C)cc3)C2)cc1,111% (inactive)
9,COc1cccc(/C=C2\COc3ccc(O)cc3C2=O)c1,66.2% (inactive)
10,O=C(NCCCNc1cc(-c2cn(-c3ccccc3)nc2-c2cccc(O)c2)ccn1)Nc1cc(C(F)(F)F)cc(C(F)(F)F)c1,70.4% (inactive)
11,COc1ccc(OC)c(-c2ccc(-c3ccccc3N)c3[nH]c4ccccc4c23)c1,72.1% (inactive)
12,COc1ccc(C(C)=C(c2ccc(OCCN3CCCCCC3)cc2)c2ccc(OCCN3CCCCCC3)cc2)cc1,-69.5% (active)
13,C=CCn1c(SCC(=O)Nc2ccc(C(=O)/C=C/c3ccc(OC)cc3)cc2)nnc1-c1ccc(OC)c(OC)c1,75% (inactive)
14,CC(C)C1=CC2=C(C=O)C[C@@H]3[C@](C)(CCC[C@@]3(C)C(=O)OCC#CCN3CCCC3)[C@H]2CC1,51.3% (inactive)
15,CCCCn1c(-c2ccc(F)cc2)nc2cc(OC)c(OC)cc2c1=O,115% (inactive)
16,CC1=C[C@H]2c3c(c(O)c(O)c4oc5cc(O)cc(O)c5c(=O)c34)[C@H](c3cc(O)c(O)c4oc5cc(O)cc(O)c5c(=O)c34)[C@H]2C(C)(C)C1,3.99% (active) and -26.3% (active)
17,Fc1cnccc1-c1nc2ccc3[nH]ncc3c2c2c1CCCC2,1.78% (active)
18,COc1cc(/C=N/NC(=O)c2cn(C3CC3)c3c(OC)c(N4CC5CCCNC5C4)c(F)cc3c2=O)ccc1O (stereo not given),54.8% (inactive)
19,COc1cccc(CCN2C(=O)CCC3=C2CCC3=O)c1,103% (inactive)
20,c1ccc(-c2c(-c3ccccc3)[n+](Cc3ccc4ccccc4c3)c(-c3cccc4ccccc34)n2Cc2ccc3ccccc3c2)cc1,-62.3% (active)

row,Compound,growth
1,COc1c(B(O)O)cccc1-c1nc2ccc3[nH]ncc3c2c2c1CCC2,60% (inactive)
2,CCCCCCCC(=O)SCC/C=C/[C@@H]1CC(=O)NCc2nc(co2)C2=N[C@@](C)(CS2)C(=O)N[C@@H](C(C)C)C(=O)O1,-0.758% (active)
3,Cc1c2ncccc2nc2[nH]c3ccc(OCCN(C)C)cc3c12,-34.7% (active)
4,c1cc2ccc3cc2cc1CNCCN1CCNCc2ccc4ccc(cc4c2)CNCCN(CCNC3)CCNCc2ccc3ccc(cc3c2)CNCC1,-45.2% (active)
5,Cc1ccc(NC(=O)c2ccc(CN3CCN(C)CC3)cc2)cc1Nc1nc(-c2cccnc2)cs1,25.5% (inactive)
6,Cc1nnc(/N=C2\NC(=O)/C(=C/c3ccsc3)S2)s1,110% (inactive)
7,Cc1cc(C)c(C#N)c(SCC(=O)c2sc3c(C#N)c(C)cc(C)[n+]3c2[O-])n1,4.32% (active)
8,CCN(CC)CCCC(C)Nc1ccc2ccc(Cl)cc2n1 (stereo not given),77.8% (inactive)
9,Cc1[nH]c(/C=C/C(=O)c2ccc(C(F)(F)F)c(F)c2)c(C)c1C(=O)NCC(C)C,93.6% (inactive)
10,c1ccc2c(c1)[nH]c1c2cc[n+]2cc3c(cc12)CCCC3,-14.5% (active)
11,Nc1nc2ccccc2c2c(=O)c3ccc(Cl)cc3sc12,3.53% (active)
12,C#CC(F)(F)[C@]1(O)CC[C@H]2[C@@H]3CCC4=CC(=O)CCC4=C3[C@@H](c3ccc(C(C)=O)cc3)C[C@@]21C,81.3% (inactive)
13,COC(=O)CC[C@@H]1O[C@@H](c2ccc(F)cc2)[C@@H](O)[C@H]1O,96.5% (inactive)
14,COc1cc2nc3cc([N+](=O)[O-])ccc3c(NCCCNCC(C)(C)O)c2cc1OC,-57.7% (active)
15,CS(=O)(=O)Nc1cccc(-c2cc(-c3ccccc3Cl)c(C#N)c(N)n2)c1,-9.46% (active)
16,CCCCNc1ccc2c3c1cccc3c(=O)n1c3ccccc3nc21,-12.2% (active)
17,CC(=O)OCC(=O)[C@@]1(O)CC[C@H]2[C@@H]3CCC4=CC(=O)CC[C@]4(C)[C@@]3(F)[C@@H](O)C[C@@]21C,121% (inactive)
18,CCN(CC)CCCC(C)N=C(C1=C(C(=NC(C)CCCN(CC)CC)c2cccc(OC)c2)C(=O)NC1=O)c1cccc(OC)c1 (stereo not given),-50.4% (active)
19,CC1(C)CC2=C3C=C[C@@H]4[C@@]5(C)CCC(=O)C(C)(C)[C@@H]5CC[C@@]4(C)[C@]3(C)CC[C@@]2(C(=O)O)CC1=O,74.2% (inactive)
20,CCOC(=O)c1ccc[nH]1,100% (inactive)
